# Measured values published in PubChem BioAssay AID463173 (ICCB-Longwood Screening Facility, Harvard Medical School, 2010).
# Screen size: about 52,000 compounds; about 4,300 (8.3%) were called active. Rule as the data show it: active = survival mostly below about 52% (no sharp cut-off); inactive = mostly above about 56%. Only a selection was taken, and actives are over-represented in it overall.
# Tested on: DeltatarO mutant
# Test: S. aureus survival, RN4220 and DeltatarO strains – OD600, teichoic acid synthesis inhibitors, primary screen (AID 463173)
# Conditions: S. aureus RN4220 wild type/DeltatarO growth, OD600, 18 h, hits give low values, screened at 18.75 µg/mL (by protocol)
row,SMILES,survival
1,CCOC(=O)c1cc(-c2ccc(C)cc2)nn1Cc1ccccc1,-12% (active)
2,CCOC(=O)Cn1cnc2onc(-c3ccc(F)cc3)c2c1=O,141% (inactive)
3,CCOc1ccc2oc(=O)cc(CN3CCN(Cc4ccc(F)cc4)CC3)c2c1,83% (inactive)
4,CC(=O)c1cc(-c2ccc(F)cc2)n(CC(=O)NCc2ccc(C)cc2)c1C,99% (inactive)
5,COc1ccc(NC(=O)NCC2CCN(Cc3ccccc3F)CC2)c(OC)c1,96% (inactive)
6,CCC1(C)CC(=O)c2c(ccc3oc(C(=O)NCc4ccccc4)c(C)c23)O1 (stereo not given),44% (active)
7,CCOc1ccccc1CNC(=O)c1cc2oc3ccccc3c2n1CC,2% (active)
8,O=S(=O)(NCCS(=O)(=O)N1CCN(c2cccc(Cl)c2)CC1)c1ccc(F)cc1,83% (inactive)
9,CCC(=O)Oc1c(Sc2ccc(Cl)cc2)c(C)nn1C(C)(C)C,78% (inactive)
10,CN(C)CCNC(=O)c1ccc(Cn2c(SCc3ccc(F)cc3)nc3cccnc32)cc1,131% (inactive)
11,CCOC(=O)C1CCCN(C(=O)Cn2ncc3c([nH]c4ccccc43)c2=O)C1 (stereo not given),83% (inactive)
12,CCCCC1CCC(C(=O)N2CC(=O)Nc3ccc(Br)cc3C2c2ccc(F)cc2)CC1 (stereo not given),55% (inactive)
13,Cc1ccc(CNC(=O)CCC(=O)N2CC3CCCN3c3ccccc32)cc1 (stereo not given),83% (inactive)
14,Cc1ccc(OC(=O)c2cc(-c3ccc(Cl)cc3)on2)c(C)c1,92% (inactive)
15,Clc1ccc(OCc2nc3ccccc3n2Cc2ccccc2)c(Cl)c1,14% (active)
16,COc1ccc(-c2nc3ccccc3o2)cc1NC(=O)c1ccc(-c2cccc(Cl)c2C)o1,58% (inactive)
17,CC1CC(C)CN(C(=O)c2ccc(Cl)cc2)C1 (stereo not given),96% (inactive)
18,Cc1ccc2oc(C(=O)Nc3ccc(S(=O)(=O)Nc4onc(C)c4C)cc3)cc(=O)c2c1,71% (inactive)
19,CCOc1ccccc1-c1nc(-c2ccc(-c3ccccc3)nc2OCC)no1,4% (active)
20,CCOC(=O)c1c(C)[nH]c(C)c1S(=O)(=O)N1CCCC(C(=O)Nc2cc(C)ccc2C)C1 (stereo not given),83% (inactive)
21,O=C(CNCC1CCCO1)NCc1ccco1 (stereo not given),97% (inactive)
22,Nn1c(SCCC(=O)O)nnc1-c1ccccc1,83% (inactive)
23,CCc1cccc(C)c1NC(=O)CN1C(=O)c2c(c3ccccc3n2C)C1c1ccc(OC)cc1 (stereo not given),83% (inactive)

row,SMILES,survival
1,O=C(CSc1nc2c(c(=O)[nH]1)CCCC2)Nc1cccc(O)c1,68% (inactive)
2,CC(C)Nc1ccc(-c2nc(-c3ccccn3)no2)cc1[N+](=O)[O-],38% (active)
3,CCOC(=O)c1c(C)oc2ccc(N(C(=O)c3ccncc3)S(=O)(=O)c3ccc(F)cc3)cc12,28% (active)
4,COc1cccc(NC(=O)N(Cc2nc3ccccc3c(=O)[nH]2)C2CCCCC2)c1,83% (inactive)
5,Cc1cccc(N2C(=O)C(CC(=O)Nc3ccc(F)cc3)N(C3CCCC3)C2=O)c1 (stereo not given),130% (inactive)
6,COc1ccc(CCNC(=O)c2cc3c(s2)-c2c(C)cccc2OC3)c(OC)c1,85% (inactive)
7,Cc1cccc(C)c1NC(=O)c1nc(S(C)(=O)=O)ncc1N(Cc1ccc(F)cc1)Cc1ccco1,46% (inactive)
8,Cc1ccccc1OCCn1c(CCNC(=O)C(C)(C)C)nc2ccccc21,82% (inactive)
9,CCc1ccc(-c2[nH]c3c(c2-c2sc(C)c(C(=O)OC)c2O)c(=O)n(C)c(=O)n3C)cc1,51% (inactive)
10,COc1cccc(NC(=O)c2sc3nc(C)c(C(=O)Nc4ccc(C)cc4C)c(-c4cccs4)c3c2N)c1,122% (inactive)
11,O=C(O)c1c(-c2ccccc2)oc2ccc(OCc3ccc(Cl)c(Cl)c3)cc12,-1% (active)
12,CC(C)Oc1ccc(C(=O)Nc2nnc3n2CCS3)cc1,124% (inactive)
13,CCN(CC)CCNC(=O)CSc1nc2nc(C)c(Cc3ccccc3)c(C)n2n1,86% (inactive)
14,CC(=O)Nc1ccc(S(=O)(=O)NCC2CCC(C(=O)NCCN(CC(C)C)CC(C)C)CC2)cc1 (stereo not given),61% (inactive)
15,CCNc1nc2c(c(=O)n(C)c(=O)n2C)n1CC(O)COc1ccccc1 (stereo not given),61% (inactive)
16,O=C(CSCc1ccccc1Cl)N1CCN(c2ccc(F)cc2)CC1,46% (active)
17,COc1ccc(CNC(=O)CCc2cn(C)c3ccccc23)cc1,57% (inactive)
18,COc1ccccc1CNC(=O)c1ccc(Cn2c(SCc3ccccc3)nc3cccnc32)cc1,37% (active)
19,COc1ccc(C(=O)Nc2nnc(S(=O)(=O)N(C)c3ccc(Cl)cc3)s2)cc1OC,83% (inactive)
20,CCCCN(Cc1ccccc1)C(=O)CN(C)S(=O)(=O)c1ccc2c(c1)c(=O)n(C)c(=O)n2C,128% (inactive)
21,CCOc1ccc(CCNC(=O)c2sc3ncccc3c2-n2c(C)ccc2C)cc1,106% (inactive)
22,Cc1nnc(NC(=O)CSc2nccn2-c2ccc(Cl)cc2)s1,104% (inactive)
23,CC(=O)c1ccc(NC(=O)Nc2ccc3snnc3c2)cc1,50% (inactive)

row,SMILES,survival
1,Nc1nnc(SCC(=O)C2CC2)s1,80% (inactive)
2,Cc1cc(C)cc(NC(=O)CN2C(=O)c3ccccc3Sc3ccc(C(=O)N4CCOCC4)cc32)c1,89% (inactive)
3,Cc1ccn2c(NC(=O)c3cccc(Cl)c3)c(-c3ccccc3)nc2c1,65% (inactive)
4,Cc1cccc(CN2C(=O)c3ccccc3S(=O)(=O)c3ccc(C(=O)NC4CCCCC4)cc32)c1,79% (inactive)
5,c1ccc(-c2cn(-c3ccccc3)c3ncnc(N4CCN(c5ccccc5)CC4)c23)cc1,90% (inactive)
6,CC(=O)c1ccc(NC(=O)CSc2ccc3nc(-c4ccccc4)cn3n2)cc1,89% (inactive)
7,NS(=O)(=O)c1ccc(CCNC(=O)C2CCN(c3ncnc4c3nc3n4CCCCC3)CC2)cc1,83% (inactive)
8,COC(=O)c1sc2nc3ccccc3cc2c1N,93% (inactive)
9,O=C(Nc1ccc(S(=O)(=O)Nc2ncccn2)cc1)c1ccccc1Cl,81% (inactive)
10,CC(C)(O)C1Cc2cc(/C=C/C(=O)O)c(O)cc2O1 (stereo not given),88% (inactive)
11,O=C(N1CCCC1)N1c2ccccc2Sc2ccccc21,111% (inactive)
12,Cc1nc2nc(NC(=O)C(C)C)[nH]n2c(=O)c1Cc1ccccc1,98% (inactive)
13,COc1ccc(C)cc1NC(=O)N(Cc1ccc(C)o1)C1CCN(C(C)=O)CC1,8% (active)
14,COc1ccc(S(=O)(=O)N(CC(=O)Nc2cccnc2)c2ccc(Cl)cc2)cc1,30% (active)
15,CCn1c2ccccc2c2cc(CN3CCN(Cc4ccccc4F)CC3)ccc21,7% (active)
16,Cc1ncc(CO)c2c1Oc1nc(-c3ccc(Cl)cc3)nc(SCC(=O)N3CCCCC3)c1C2,48% (active)
17,CCOc1ccc(NC(=O)CC2C(=O)N(c3cccc(C)c3)C(=O)N2Cc2cccs2)cc1 (stereo not given),89% (inactive)
18,CCOC(=O)c1ccc(NC(=O)CSc2nccn2Cc2ccc(OC)cc2)cc1,79% (inactive)
19,COc1ccccc1CNC(=O)CSc1nc(-c2ccc(OC)c(OC)c2)cc(C(F)(F)F)n1,55% (inactive)
20,Cc1ccc(CNC(=O)c2sc3nc(C)cc(C)c3c2-n2cccc2)cc1,90% (inactive)
21,Cc1ccc(-c2nnc(SCc3cccc(C#N)c3)o2)cc1,62% (inactive)
22,Cc1ccc(OCC(=O)NCC(=O)OCc2cc(=O)n3nc(C)sc3n2)cc1,90% (inactive)
23,O=C(NCC(c1ccco1)S(=O)(=O)c1cccs1)c1ccccc1 (stereo not given),63% (inactive)

row,SMILES,survival
1,Cc1ccc(C)c(CN2CCC(CNC(=O)Cn3ncc4c([nH]c5ccccc54)c3=O)CC2)c1,70% (inactive)
2,Cc1ccc(C)c(Cn2c(=O)n(CCc3ccccc3)c(=O)c3c(C)c(C)sc32)c1,112% (inactive)
3,CCC(=O)N1CCc2cc(Br)cc(S(=O)(=O)CCC(=O)Nc3ccccc3C)c21,87% (inactive)
4,CC(=O)Oc1ccc(C(=O)NC2CCSC2=O)cc1 (stereo not given),72% (inactive)
5,Cc1cccc(C)c1NC(=O)Cn1nnc(S(=O)(=O)c2ccccc2)c1N,91% (inactive)
6,Cc1ccc(CN(C(=O)COc2ccc([N+](=O)[O-])cc2)c2ccccn2)cc1,49% (inactive)
7,CCOC(=O)c1sc2ccccc2c1S(=O)(=O)Nc1cccc(C(F)(F)F)c1,63% (inactive)
8,Cc1ccccc1Nc1sc(C(=O)c2ccccc2)c(N)c1S(C)(=O)=O,99% (inactive)
9,COc1ccc(N(CC(=O)N2CCN(c3ccc(F)cc3)CC2)S(=O)(=O)c2c(C)n[nH]c2C)cc1,70% (inactive)
10,O=C(CCCc1ccccc1)NC1CC(=O)N(c2cccc(F)c2)C1 (stereo not given),120% (inactive)
11,COc1cc(C(=O)OCc2cc(=O)n3nc(C(C)C)sc3n2)cc(OC)c1OC,99% (inactive)
12,Cc1nc2ccn(Cc3ccco3)c(=O)c2cc1C(=O)NCc1ccc(Cl)cc1,47% (active)
13,O=C(NCc1ccc(F)cc1)c1ccc2oc(=O)n(Cc3ccccc3)c2c1,-2% (active)
14,CCOc1ccc(NC(=O)c2ncn(-c3ccccc3)n2)cc1,83% (inactive)
15,COc1ccc(N(C(=O)c2snc(C(N)=O)c2N)C(C(=O)NCc2ccc(F)cc2)c2ccc(C)o2)c(OC)c1 (stereo not given),67% (inactive)
16,CCOc1cc(C2Nc3ccccc3-c3nnc(SCc4ccccc4)nc3O2)ccc1OC (stereo not given),45% (active)
17,COc1ccc(NC(=O)C(C)n2nc(-c3cc(C)ccc3C)c3c(c2=O)CCCC3)cc1 (stereo not given),38% (active)
18,COc1cc(O)ccc1-c1nc2cc(C)ccn2c1Nc1ccccc1C,69% (inactive)
19,CCCN(CCC)S(=O)(=O)c1ccc(C(=O)Nc2cccc(-c3nc4ccccc4[nH]3)c2)cc1,99% (inactive)
20,CCOc1cc(CNCCSc2nnnn2-c2ccccc2)ccc1OC,60% (inactive)
21,Cc1cccc(-c2nc(CCNC(=O)Cc3ccccc3)cs2)c1,17% (active)
